Shown are actives, neighbours in structure and some others; about 3.8% of the full set was active somewhere.
ATXN viability = reduces viability in counter-screen for ATXN expression inhibitors; S2 cells (HEK-293 line with an ATXN2-luciferase reporter) viability, CellTiter-Fluor protease fluorescence, 24 h; Potency, µM (series often up to 56.7 µM), usual class: cytotoxic; 0.49% of 400,000 active; AID 651635; further: nearly all actives have a fitted effect of over 40% in size
TGFb SMAD3 inh = blocks TGF-b signaling; 1.2% of 410,000 active; AID 588855; HepG2 CAGA-GFP TGF-b/SMAD3 reporter, GFP fluorescence, 18 h; TGF-beta stimulated, 500 pg/mL final; Potency, µM (doses to about 46.1 µM), usual class: inhibitors; further: nearly all actives have a fitted effect of over 65% in size
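HEPG2 CAGA-GFP cells (1000/well, DMEM with 1% FBS) were pre-incubated 2 h at 37 degrees C, given compound by pin tool, then stimulated with TGF-beta at 500 pg/mL final for 18 h before per-cell GFP fluorescence imaging.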
ATXN2 expr inh = inhibitors of ATXN2 expression | Potency, µM (series often up to 57 µM), actives largely listed as inhibitors | 0.72% of 360,000 active | HEK-293 ATXN2-luciferase reporter, luminescence, 24 h | AID 1745845; further: nearly all actives have a fitted effect of over 55% in size
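ATXN2-luciferase reporter cells (luciferase flanked by upstream and downstream ATXN2 gene portions) were treated 24 h at 37 °C with compounds at up to 57 uM. SteadyGlo luminescence gave expression; GF-AFC fluorescence gave viability.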
HepG2 viability = HepG2 cytotoxicity, counter-screen for TGF-b inhibitors; HepG2 CAGA-GFP viability, ATP luminescence, 18 h; Potency, µM (titrated, usually from 46.1 µM), most hits filed as cytotoxic; 0.76% of 410,000 active
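HepG2 CAGA-GFP cells (1000/well, DMEM with 1% FBS) received compound, then TGF-beta at 500 pg/mL final, and were incubated 18 hours at 37 degrees C. Viability was read by CellTiter-Glo luminescence. Media-only wells were set as complete cell-killing and DMSO as no toxicity.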
HT1080-NT tox = kills 2HG-producing HT-1080-NT fibrosarcoma cells; Potency, µM (top dose mostly 46.1 µM), most hits filed as cytotoxic; 1.6% of 360,000 active; HT-1080-NT fibrosarcoma viability, CellTiter-Glo ATP luminescence, 48 h;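 further: NT is the 2HG producing partner of a matched IDH1 knockdown line; nearly all actives have a fitted effect of over 55% in size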
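Viability by CellTiter-Glo luminescence after 48 h compound exposure at 37C of HT-1080-NT cells (750/well, RPMI, 5% FBS). % activity scaled between DMSO wells and medium-only wells, then curve-fitted and categorized by curve class.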
HT1080 IDH1KD tx = kills HT-1080 cells with IDH1 knockdown. HT-1080 IDH1 knockdown viability, ATP luminescence, 48 h. Potency, µM (doses to about 46.1 µM), actives largely listed as cytotoxic. 2% of 360,000 active. AID 686971
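CellTiter-Glo luminescence after 48 h compound exposure at 37 degrees C of IDH1-knockdown HT-1080 cells in 5% FBS RPMI. %Activity scaled between DMSO wells and cell-free media wells, with curves fitted and assigned curve classes.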
A number is an active result; - = inactive; ? = inconclusive; . = no result given; ! = repeats disagree. The call rests on the fitted dose curve; in most records, active means well fitted curve in the direction sought with a large enough effect; inconclusive means small, poorly fitted or top-dose-only effect, or another doubt; inactive means no such curve, though single readings can be large; an effect the other way counts as inactive or inconclusive.

SMILES | ATXN viability | TGFb SMAD3 inh | ATXN2 expr inh | HepG2 viability | HT1080-NT tox | HT1080 IDH1KD tx
COc1ccc2c(c1)CCc1cnc(-n3ncc(C(=O)NCC(C)(C)CN(C)C)c3C)nc1-2 | - | . | . | . | . | .
C/C(Cn1nnc([N+](=O)[O-])n1)=N\NC(=O)c1ccccc1 | ? | 11µM | - | - | ? | ?
CCOc1ccc(Sc2cc(C(=O)NC(C)c3ccccc3)c3ccccc3n2)cc1 (stereo not drawn) | . | - | . | - | . | .
O=C(NCC(O)CO)c1c(I)c(C(=O)NCC(O)CO)c(I)c(N(CCO)C(=O)CO)c1I (stereo not drawn) | - | . | - | . | . | .
COc1ccc(CC(N)c2csc(NC(=O)Nc3ccccc3-c3ccccc3)n2)cc1 (stereo not drawn) | . | ? | ? | 16µM | 15µM | -
O=C(CNC(=O)c1ccccc1)OCC(=O)c1cccc2ccccc12 | . | - | . | - | . | .
C=C1C=C(C(F)F)n2ncc(C(=O)NC(C)CC)c2N1 (stereo not drawn) | . | - | . | - | . | .
Cc1ccc(CN2CCSc3ccc(C(=O)NCCCN4CCN(C)CC4)cc32)cc1 | ? | - | ? | - | 25.9µM | ?
CCCCCCc1cc2cc(S(=O)(=O)c3ccc(Cl)cc3)c(=O)oc2cc1O | . | 11µM | ? | - | - | -
Cc1ccc2sc(N(CCCN(C)C)C(=O)c3nc4ccccc4s3)nc2c1C | - | ? | - | - | ? | 21µM
CCOC(=O)c1cccc(NC(=O)CN2C(=O)CC(C)(C)Sc3ccccc32)c1 | 28µM | - | - | - | . | .
CC(C)C[C@H]1CN([C@@H](CC(C)C)CN2CCC[C@@H]2CN2C(=S)NC[C@@H]2Cc2ccc(O)cc2)C(=S)N1CC1CCCCC1 | 32µM | ? | - | - | 21µM | 15µM
Fc1ccc(/C=C2\CCCC3=C2Nc2ncnn2C3c2ccc(F)cc2)cc1 (stereo not drawn) | 18µM | ? | 25µM | - | 7.3µM | 6.5µM
CN(C)c1ccc(C2C=Cc3ccccc32)c2ccccc12 (stereo not drawn) | . | - | . | - | . | .
COc1ccc(N(C(=O)c2ccco2)C(C(=O)NC2CCCCC2)c2cccs2)cc1OC (stereo not drawn) | ? | - | - | - | - | -
COc1ccc(CN2CC[C@H]3C=CC[C@@H](C(=O)NC4CCCCC4)[C@H]3C2=O)cc1OC | . | - | . | - | . | .
CC(=O)N1c2ccc(S(=O)(=O)NCC3CCC(C(=O)NCCC(C)C)CC3)cc2CC1C (stereo not drawn) | . | - | . | - | . | .
CN(C)c1ccc(/C=C\C=C/c2ccnc3ccccc23)cc1 | . | 8.91µM | . | - | . | .
COc1cccc(CN(C)C(=O)c2cnn(-c3nccc(-c4ccc5c(c4)OCO5)n3)c2C)c1 | - | . | . | . | . | .
Cc1ccc(C(=O)NCCN(C)C)c(C)c1 | ? | - | - | - | - | -
CS(=O)(=O)c1ccc(NC(=O)COc2ccccc2C(=O)Nc2ccccc2)cc1 | . | - | . | - | . | .
Clc1ccc(OCCOCCNCc2ccccc2)cc1Cl | - | 11µM | . | - | - | -
CC(=O)c1ccc(N2CCN(C(=O)CCC(=O)Nc3ccc4nc(N5CCCCC5)cc(C)c4c3)CC2)cc1 | - | - | ? | - | . | .
CCc1ccc(OCCNc2cc(N3CCNC(C)C3)ccc2[N+](=O)[O-])cc1 (stereo not drawn) | - | ? | ? | 11µM | ? | ?
Cc1ccc(Nc2c(-c3ccc(C)s3)nc3cccc(C)n23)cc1 | . | . | . | . | - | -
SMILES | ATXN viability | TGFb SMAD3 inh | ATXN2 expr inh | HepG2 viability | HT1080-NT tox | HT1080 IDH1KD tx
COC(=O)CSC1=C(C#N)C(c2ccc(C)o2)CC(=O)N1 (stereo not drawn) | - | - | - | - | ? | 7.3µM
COc1ccc(C(=O)Nc2ccc3[nH]ccc3c2)cc1 | - | - | ? | - | 18µM | 21µM
COc1ccc(NC(=O)c2cccc(Oc3ccc([N+](=O)[O-])cc3Cl)c2)cc1 | - | ? | - | - | ? | ?
CCCOc1ccc2ccccc2c1/C=N/n1c(C)nnc1-n1nc(C)cc1C | ? | ? | - | - | ? | 4.1µM
O=C(Oc1csc(=S)n1C(=O)c1ccccc1)c1ccccc1 | - | - | - | - | - | -
O=c1ccn(Cc2ccccc2)c2ccccc12 | - | ? | - | - | - | -
CN(C)c1nc2c(N)ncnc2n1C1OC(CO)C(O)C1O (stereo not drawn) | - | - | - | - | - | -
COc1ccccc1C(NC(=O)C1CCN(CCOc2ccc3ccccc3c2)CC1)c1ccccn1 (stereo not drawn) | ? | 14µM | ? | - | 18µM | 18µM
Cc1cc(C)c2nc(NNC(=O)c3ccc(S(=O)(=O)N4CCc5ccccc5C4)cc3)sc2c1 | - | ? | ? | - | ? | 6.5µM
CCCCc1c(Cc2cccc(F)c2)ncn1CCc1ccccc1OC | 18µM | . | 14µM | . | 16µM | ?
CCN1CCc2nc(NC(=O)c3ccccc3)sc2C1 | - | - | - | - | - | -
CCCN1C(=O)C(O)(CC(=O)c2ccc(C(C)C)cc2)c2ccccc21 (stereo not drawn) | . | . | . | - | . | .
COc1cc(/C=N/Nc2snc(SC)c2C#N)ccc1O | ? | - | - | - | ? | 3.2µM
CC[n+]1c(/C=C/N(C)c2ccccc2)n(-c2ccccc2)c2ccc(-c3nc4ccccc4s3)cc21 | 13µM | 5.6µM | 4.7µM | - | ? | 5.8µM
Cc1cccc(/C=C/c2cccs2)n1 | . | ? | . | - | . | .
CC1=C(CO)C(=O)O[C@@H]([C@@H](C)[C@H]2CC[C@H]3[C@@H]4C[C@H]5O[C@]56[C@@H](O)C=CC(=O)[C@]6(C)[C@@H]4CC[C@]23C)C1 | . | . | 3.1µM | . | . | .
CC(=O)Nc1ccc2c(c1)Cc1ccc(Cl)cc1-2 | - | - | - | - | - | -
COC(=O)c1c(C)oc2ccc(N(C(=O)c3ccncc3)S(=O)(=O)c3ccc(OC)cc3)cc12 | . | - | . | - | . | .
CCN(CC)c1ccc(C(=C2C=CC(=[N+](CC)CC)C=C2)c2ccc(S(=O)(=O)O)cc2S(=O)(=O)[O-])cc1 | ? | - | ? | - | 23µM | ?

Screens deposited in PubChem by National Center for Advancing Translational Sciences (NCATS).
